# Source: the supplement of paper PMC6555819
# Test system: VDR:RXRa (NR concentration 270 nM, RXRa partner concentration 90 nM)
# Experiment: PBM binding z-score (relative to random genomic background probes); higher = stronger binding; sequences stand for … in GC…GCGATTGACAGCGTAGAATGAAGG
# Experimental: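 Protein-binding microarray (Agilent 4x180K custom design, double-stranded 60-nt probes: 5' GC cap, 34-nt variable region, 24-nt constant primer region; full probe sequence given). Purified or IVT nuclear receptor:RXRα heterodimers (3:1 NR:RXRα, mostly 270:90 nM) or homodimers were incubated for 1 h in PBS with 2% milk and no ligand, then detected with Alexa488 antibodies. Fluorescence from o1-orientation probes (~5 replicates averaged) was converted to z-scores against 500 random hg19 background probes. Variable regions are seed direct-repeat (DR0–DR5) sites, all their single-nucleotide variants and half-site ablations.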
row,Sequence,PBM binding z-score
1,GCTAGTTGCTCAGTAAAAGGTCACACACCGGTCG,3.73
2,GATACAGGGTCAGCTAGCGGCCAGAGTATGGAAA,2.49
3,CAAGACAGGTGAAAGGTAACTCAGTCTGGTACGC,0.87
4,CCTATTAGCTGACCATAAGGGCAACCGAAGCTCG,0.159
5,TAATATAGGTAAAGGTGAAAGTCGAACGATATGA,1
6,CCGAGTGGGGCAAGGTTACCATAACGCACAGCCA,0.482
7,TCTCGGAGGACACGAAAGGTCATAGCTCGACATC,4.71
8,TTACCAACGTGAAGGTCGTTGATCCCTCTGTAGA,1.09
9,TCATATAGGTAATACAGGTGAAATTCGGCATCTA,1.12
10,GCTAGCAGGCCATTTGGGTCAATCAATGACGGGC,0.778
11,TATACAGGGTCAAGGGCCAGAGTACGAATGTCGA,4.43
12,CCTTACGGGTCAATCCAGGTTATAGCATCGGAGT,4.64
13,CCTACTGCGCCATCAGGTCATTGATATCAACGTT,2.07
14,ACTATTAGTTGACCTAGGGCAACCGATACGACGC,1.96
15,ATCGAAAGGTCGAGGGGAGTATAGAGAAAGGGAA,2.67
16,TCTATTAGTTGAAGAGCAACCGACGAGTCCGTTT,0.538
17,TCTCGGAGGACACGAAAGGTCAGAGCCCGACATC,3.26
18,GCTCGGAGGACCAGGTCAGAGCTTTGTCCGTAGA,-0.322
19,AGTCAAAGTTCACTATGTAACGTAAGATTCAGCT,3.89
20,ACTTACGGGTCACCGAGGTTATAGCACGCGTATA,7.82

row,Sequence,PBM binding z-score
1,ATCTCTAGGTAACCAAGTTCAGTGGATGCCGAAC,4.04
2,GGAAGGAGGGCATTCGAGTTGATAGCATGGCGAT,2.46
3,CTGCCTAGGTCAGGGCCAGTATAGGAGGAACGTT,0.0608
4,CGAACGAGGGCATGACTTGATAGCAAATGCCGAT,0.573
5,ATCTCTAGGTAACCAGGTTCAGTGAATGCCGAAC,4.05
6,ACTAGCAGGCCAAGTTAGGGTCACTCAAACAAAG,3.15
7,ATATGTGGGTTACATCCGGGTCATTCAGGCTATG,4.41
8,TCTAGCAGGCCAGAGGCTCACTCAAGAGGTACGG,-0.485
9,CAAACTAGCTCAAGAGGTCAAAGTCCGCTTCCCG,4.96
10,ATCTCTAGGTAAAGATAGTTCAGTGAATGCAAAT,0.815
11,CCTCGGAGGACAACAGGAGGTCAGAGCCGCCAGA,1.58
12,ACTAGTAGTTGAGACGAGGGCAACCGATAGGTTG,0.766
13,TCGAGTAGGTTACCAATGGGGCATGCAGCTTTCT,-0.0716
14,TCGTGTAGGTTAGGGGCATTCAGAATGGCGTCGA,0.914
15,TAGCCTAGGTCATGGGCCAGCATACCACGCGAAC,1.68
16,GGGACGAGGGCATTCGAGTTGATAGCATGGCGAT,3.62
17,CTACCAAGATGAACAAGGTCGTTGATTACTATTC,2.52
18,ATCGAAAGGCCGAGGTGAGTATAGAGAAAGGGAA,-0.47
19,CGAAATAGGTCATCCAGGACAGTGAATACATTGA,5.63
20,GGAACGAGGGCGAGTTGATAGCAGAGTTTGATGG,-0.000397
